SW480 rereplic: induces DNA re-replication in SW480 colon adenocarcinoma cells; 1.8% of 340,000 active; SW480 DNA re-replication, Hoechst DNA content imaging, 48 h; AID 624297; Potency, µM (series often up to 46.1 µM), without a hit: top-dose re-replication activation, most hits filed as activators; also: % of control where 0% means no effect; nearly all actives have a fitted effect of over 55% in size
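250 cells/well; 23 nL cpd via pin tool; 48 hr, 37 C, 5% CO2; Hoechst 40 min; imager read of total nuclear intensity, ex 405/em 500-530 nm.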
MCF10A rerep: DNA re-replication induction in MCF 10a cells | MCF 10A DNA re-replication, Hoechst nuclear intensity, 48 h | Potency, µM (top dose mostly 46.1 µM), for inactives: at the highest dose activity, positive = re-replication, usual class: activators | 2.9% of 350,000 active | AID 624296; also: % of control where 0% means no effect; nearly all actives have a fitted effect of over 50% in size
HT1080-NT tox: kills 2HG-producing HT-1080-NT fibrosarcoma cells | Potency, µM (series often up to 46.1 µM), for the others: at the highest dose activity, negative = less viability, hits mostly cytotoxic | 1.6% of 360,000 active | HT-1080-NT fibrosarcoma viability, CellTiter-Glo ATP luminescence, 48 h;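 also: NT is the 2HG producing partner of a matched IDH1 knockdown line; 0% = DMSO-treated cells and -100% = media-only wells without cells; nearly all actives have a fitted effect of over 55% in size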
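Read-out is CellTiter-Glo luminescence after 10 minutes at room temperature, following 48 hours' compound treatment of HT-1080-NT cells (750 cells/well, RPMI, 5% FBS, 37 degrees C).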
KB-V1 MDR tox: KB-V1 MDR subline cytotoxicity; KB-V1 MDR cells viability, CellTiter-Glo, 72 h; Potency, µM (titrated, usually from 46.1 µM), usual class: cytotoxic; 3.4% of 400,000 active; AID 1347076; also: % is scaled to controls: 0 for no effect and ±100 for the full control effect; nearly all actives have a fitted effect of over 60% in size
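Cytotoxicity toward P-gp-expressing KB-V1 cells was determined as loss of CellTiter-Glo luminescence after 72 h at 37 degrees C. Compounds were tested in quantitative HTS format across a concentration range, with curves fitted to normalized data.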
HT1080 IDH1KD tx: toxicity to HT-1080 IDH1 knockdown cells (counter line). 2% of 360,000 active. HT-1080 IDH1 knockdown viability, ATP luminescence, 48 h. Potency, µM (doses to about 46.1 µM), for the others: at the top dose activity, negative = toxicity, usual class: cytotoxic;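 also: 0% = DMSO wells and -100% = cell-free medium wells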
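Viability of IDH1-knockdown HT-1080 fibrosarcoma cells was assessed by CellTiter-Glo after 48 h at 37 °C with titrated compound; concentration-effect curves were classified by fit quality and response size.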
KB-3-1 cytotox: KB-3-1 parental cell cytotoxicity. KB-3-1 viability, CellTiter-Glo ATP luminescence, 72 h. Potency, µM (top dose mostly 46.1 µM), usual class: cytotoxic. 1.4% of 400,000 active. AID 1347075; also: % is scaled to controls: 0 for no effect and ±100 for the full control effect; nearly all actives have a fitted effect of over 60% in size
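Luminescent ATP read-out (CellTiter-Glo) measures survival of drug-naive KB-3-1 cells after 72 h compound exposure at 37 °C. Titration series was screened from lowest to highest concentration, with DMSO vehicle plates as background controls.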
Starred values were filed as active, the others as inactive; i = inactive; ? = inconclusive; nt = no result given. In the library only some 7.9% were active in any assay of this set; here they are far more common. Calls follow the shape of the dose curve; as a rule, active = well fitted curve in the direction sought with a large enough effect; inconclusive = small, poorly fitted or top-dose-only effect, or another doubt; inactive = no such curve, though single readings can be large; an effect the other way counts as inactive or inconclusive. Potency is read from the fitted curve at half-maximal effect.

SMILES	SW480 rereplic	MCF10A rerep	HT1080-NT tox	KB-V1 MDR tox	HT1080 IDH1KD tx	KB-3-1 cytotox
CCOC(=O)c1c(C)c(-c2ccccc2)n(CC(=O)Nc2cc(C)cc(C)c2)c1C	nt	nt	nt	i	nt	i
COc1ccc(C(C(=O)NC2CCCC2)N(CCCO)C(=O)c2snc(C(N)=O)c2N)cc1 (stereo unspecified)	9%	9%	-5%	i	-11%	i
COCCOC(=O)C1=C(C)OC(N)=C(C#N)C1c1cc2cccc(C)c2nc1Cl (stereo unspecified)	4%	23µM*	-3%	i	?	i
O=C(NNc1ccc(C(F)(F)F)cc1[N+](=O)[O-])c1ccc(NS(=O)(=O)c2ccc(F)cc2)cc1	-49%	24%	?	i	21µM*	i
Cc1ccc(-c2nc3cccnc3o2)cc1NC(=O)COc1ccc(Cl)cc1C	-1%	27%	-1%	?	-2%	i
S=C(NCCCc1cnc[nH]1)NCCCN(Cc1ccc(Cl)cc1)c1ncc(Br)cn1	nt	nt	nt	i	nt	i
COc1ccc(Cl)cc1NC(=O)C1CCN(S(=O)(=O)c2ccc3c(c2)CC(C)N3C(C)=O)CC1 (stereo unspecified)	nt	nt	nt	i	nt	i
O=C(Nc1nc2c(s1)CCCC2)c1cccs1	-5%	16%	?	?	?	?
COc1ccc(C(=O)Nc2cc(C)c(NC(=O)c3ccccn3)cn2)cc1	1%	-7%	-12%	i	-12%	i
O=C(NCCc1ccccc1F)C1CCC(=O)N(Cc2ccc(Cl)cc2)C1 (stereo unspecified)	?	0%	1%	i	-2%	i
CCc1ccc(-c2cc(C)no2)cc1S(=O)(=O)N1CCN(c2ccc(F)cc2)CC1	?	23%	-10%	12µM*	-23%	?
Cc1cc(N2CCOCC2)ccc1/C=C\[N+](=O)[O-]	5.8µM*	18µM*	4.1µM*	?	5.8µM*	i
COc1ccc2c3c(ccc2c1)C(=O)/C(=C/O)CC3	12%	?	-8%	?	-20%	i
O=C(NCc1cccnc1)c1ccc(NC(=O)c2cccc([N+](=O)[O-])c2)cc1	6%	?	?	i	3.7µM*	i
CCc1nc2nc(C)cc(Nc3ccc(OC)cc3OC)n2n1	nt	nt	nt	i	nt	i
Cc1ccc(-n2cccc2/C=C2/C(=N)N3C(=NC2=O)SN=C3S(C)(=O)=O)cc1	-3%	16µM*	-5%	i	8%	i
Clc1ccc(-c2nc3cnccn3c2NC2CCCC2)cc1	23µM*	21µM*	-2%	6.5µM*	-7%	?
COc1cc(OC)cc(C(=O)Nc2ccc(N3CCOCC3)cc2N2CCOCC2)c1	-8%	-1%	0%	?	8%	i
O=C(O)Cn1nc(N2CCN(c3ccccc3)CC2)ccc1=O	nt	nt	nt	i	nt	i
CC(Oc1ccccc1Cl)C(=O)/C=C/N(C)C (stereo unspecified)	-3%	18µM*	-17%	?	?	i
COc1ccc2c(c1)c(C(C)=O)c(C)n2CCc1ccccc1	-7%	3%	-18%	i	-29%	i
COc1cc(NC(=O)COc2ccc(F)cc2)nc(OC)n1	21µM*	?	1%	i	2%	i
COc1ccc(-c2cc(C(=O)NCC3CCCO3)c3ccccc3n2)cc1 (stereo unspecified)	-10%	-15%	4%	i	-1%	i
C[C@]12c3[nH]c4ccccc4c3CCN1C(=O)C(CC(=O)NCCN1CCOCC1)C[C@@H]2C(=O)N1CCCCC1 (stereo partly specified)	-19%	-3%	6%	i	5%	i
Cc1ccc(S(=O)(=O)c2c(N)n(/N=C/c3ccco3)c3nc4ccccc4nc23)cc1	-7%	?	6%	i	0%	i
SMILES	SW480 rereplic	MCF10A rerep	HT1080-NT tox	KB-V1 MDR tox	HT1080 IDH1KD tx	KB-3-1 cytotox
COc1cc(/C=N/NC(=O)c2sc3nc(C)cc(C)c3c2N)ccc1O	?	15µM*	?	i	?	i
CCn1ncc(CN2CCCC(C(=O)Nc3cccc(-c4cc5ccccc5[nH]4)c3)C2)c1C (stereo unspecified)	?	16µM*	?	?	?	?
CC(=O)NC(c1ccccc1)c1nc(-c2cccnc2)cs1 (stereo unspecified)	nt	nt	27%	i	8%	i
OCCCCc1nccc2c1[nH]c1ccccc12	-8%	9%	-3%	i	-17%	i
O=C(NC(=S)N1CCOCC1)c1ccc([N+](=O)[O-])cc1	0.65µM*	-98%	0%	i	-5%	i
CC(=O)NC(=S)Nc1ccc(-c2nc3ccc(C)cc3s2)cc1	-5%	6%	5%	i	2%	i
O=C(C1CCN(Cc2ccc(Cl)cc2)CC1)N1CCN(C(c2ccccc2)c2ccccc2)CC1	?	?	?	?	?	21µM*
COc1ccc(C)cc1S(=O)(=O)N(C)CC(=O)NC1CCCC1	?	2%	0%	12µM*	0%	i
Cc1ccc2[nH]c3c(c2c1)CCCC3NC(=O)CCl (stereo unspecified)	8.2µM*	21µM*	1.3µM*	?	9.2µM*	i
COc1cccc(/C=N/NC(=O)c2ccc(N3CCCC3=O)cc2)c1	1.8µM*	13µM*	?	?	?	16µM*
COC(=O)c1cc(C(=O)N2CCN(c3ccccc3OC)CC2)cc([N+](=O)[O-])c1	2.1µM*	1.2µM*	0.33µM*	1.3µM*	0.33µM*	1.2µM*
Cc1ccc(S(=O)(=O)N2CC(O)CC2C(=O)OCC(=O)Nc2ccc([N+](=O)[O-])cc2C(F)(F)F)cc1C (stereo unspecified)	-10%	2%	0%	i	21%	i
CCCC(=O)Nc1ccc(C(=O)N/N=C/c2ccc([N+](=O)[O-])o2)cc1	16µM*	3.3µM*	12µM*	i	13µM*	?
Cn1c(=O)c2c(nc(SCCN3CCCCC3)n2Cc2ccc(Cl)cc2)n(C)c1=O	20%	0%	?	i	-19%	i
Cc1ccc(Cl)c(OCC(=O)Nc2cccnc2)c1	-1%	-49%	27%	i	?	i
